Assay outcomes deposited in PubChem BioAssay by National Center for Advancing Translational Sciences (NCATS).
GAA inhib – blocks human lysosomal alpha-glucosidase; AID 1466; 0.005% of 200,000 active; purified human GAA, 4-MU-alpha-glucoside fluorescence; P10253; Potency, µM (doses to about 76.9 µM), for inactives: at the highest dose activity change, negative = inhibition, most hits filed as inhibitors;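 also: potency is read from the fitted curve at half-maximal effect; plate controls were uninhibited enzyme wells for no effect and no-enzyme background for full effect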
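Human enzyme at 4 nM with 400 uM 4-methylumbelliferyl-alpha-D-pyranoside, citrate/phosphate buffer pH 5.0, 0.005% Tween-20, 20 min at room temperature. Compounds up to 77 uM. 4-MU fluorescence (Ex 365/Em 440) read after NaOH/glycine stop; AC50 from Hill fit.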
GLA spleen mod – inhibits or activates alpha-galactosidase in human spleen homogenate; P06280; AID 2107; Potency, µM (doses to about 80 µM), for inactives: at the highest dose activity change, negative = inhibition, usual class: inhibitors; human spleen homogenate, 4MU-alpha-Gal fluorescence, 40 min; 0.008% of 240,000 active;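 also: potency is read from the fitted curve at half-maximal effect; 0% = enzyme with vehicle and -100% = no enzyme basal signal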
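Fluorogenic readout (Ex 365/Em 440 nm) of 4-methylumbelliferone released from 1 mM 4-MU-alpha-galactoside by spleen homogenate, 40 min at 37C, pH 5.0. Data normalized to no-enzyme and enzyme controls; Hill-equation AC50 from compound titrations.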
GLA inh pH 4.5 – alpha-galactosidase A (human) inhibition, pH 4.5; P06280; purified enzyme, 4-MU-alpha-Gal fluorescence, pH 4.5; activity change, negative = inhibition, % at 105 µM; 230,000 tested, under 10 active; AID 1467;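 also: 0% = full activity with enzyme and -100% = basal without enzyme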
Target sequence (P06280 whole entry, looked up): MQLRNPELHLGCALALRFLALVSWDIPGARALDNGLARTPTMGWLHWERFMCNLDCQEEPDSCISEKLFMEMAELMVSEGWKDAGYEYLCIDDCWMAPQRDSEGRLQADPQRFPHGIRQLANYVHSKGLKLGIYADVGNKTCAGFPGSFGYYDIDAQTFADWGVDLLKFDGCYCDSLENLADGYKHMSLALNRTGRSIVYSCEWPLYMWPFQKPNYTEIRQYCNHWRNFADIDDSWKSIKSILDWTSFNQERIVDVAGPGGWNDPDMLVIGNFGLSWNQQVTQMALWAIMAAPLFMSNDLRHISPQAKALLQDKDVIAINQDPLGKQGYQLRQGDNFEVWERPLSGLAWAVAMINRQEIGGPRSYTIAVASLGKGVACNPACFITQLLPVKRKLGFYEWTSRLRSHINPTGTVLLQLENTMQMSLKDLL
N370S GC – N370S glucocerebrosidase modulation, Gaucher chaperone candidate; N370S GC spleen homogenate, 4MU-glucoside fluorescence; 0.092% of 330,000 active; Potency, µM (highest dose often 59.4 µM), for the others: at the top dose activity change, negative = inhibition, most hits filed as inhibitors; AID 2101;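 also: potency is read from the fitted curve at half-maximal effect; 0% = full enzyme activity and -100% = no enzyme basal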
GAA glycogen mod – GAA glycogen-cleavage inhibition or activation | P10253 | AID 2100 | 0.38% of 300,000 active | recombinant GAA, glycogen substrate, Amplex Red glucose oxidase fluorescence | Potency, µM (top dose mostly 76.4 µM), for the others: at the top dose activity change, negative = inhibition, hits mostly inhibitors;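 also: potency is read from the fitted curve at half-maximal effect; 0% = full enzyme reaction and -100% = no-enzyme basal signal; the screen sought inhibitors and activators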
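qHTS, 1536-well; enzyme 4 nM final; cpd up to 77 uM; substrate bovine liver glycogen 30 ug; 50 mM citrate/phosphate pH 5.0, 0.01% Tween-20; 37 C, 40 min; Amplex Red detection 45 min RT; Hill fit → AC50.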
aGlu spleen mod – inhibitors or activators of human alpha-glucosidase in spleen homogenate; P10253; human spleen homogenate, 4-MU-alpha-glucoside fluorescence; AID 2112; Potency, µM (doses to about 79.9 µM), inactives show at the top dose activity change, negative = inhibition, hits mostly inhibitors; 0.006% of 240,000 active;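 also: potency is read from the fitted curve at half-maximal effect; 0% = enzyme with vehicle and -100% = no enzyme basal signal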
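Human spleen homogenate (1 ug) with 4-methylumbelliferyl-alpha-D-glucopyranoside (1 mM final) in 50 mM citrate/phosphate pH 5.0, 0.01% Tween-20; 40 min at 37 C. Stopped at pH 10; 4-MU fluorescence Ex 365/Em 440 nm; AC50 by Hill fit.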
An asterisk follows results filed as active; ? = inconclusive; / = no result given; ! = not confirmed by another sample; [ ] = dose if it differs, or a comment. Rows were chosen to be rich in hits. Some 0.43% of all compounds tested hit in one or more screens of this group. Calls follow the shape of the dose curve; as a rule, active = well fitted curve in the direction sought with a large enough effect; inconclusive = small, poorly fitted or top-dose-only effect, or another doubt; inactive = no such curve, though single readings can be large; an effect the other way counts as inactive or inconclusive.

SMILES	GAA inhib	GLA spleen mod	GLA inh pH 4.5	N370S GC	GAA glycogen mod	aGlu spleen mod
Cc1cc2c(s1)Nc1ccccc1N=C2N1CCN(C)CC1	0%[15.4 µM]	-6%	0	-5%	5.6µM*	-3%
O=C1CC(N(O)c2ccccc2)C(=O)N1Cc1ccccc1 (configuration not stated)	-6%	0%	5	-6%	32µM*	2%
CCCC/C(C)=C/[C@@H](NP(=O)(c1ccccc1)c1ccccc1)c1ccccc1	?	7%	-1	-3%	1.3µM*	2%
CC(=O)Oc1c2c(c(CC=C(C)C)c3c1C(=O)C1=CC4CC5C(C)(C)OC(C/C=C(\C)C(=O)O)(C4=O)[C@]15O3)OC(C)(CCC=C(C)C)C=C2 (some centres not stated)	/	-3%	-25	-2%	/	-9%
O=c1c2ccccc2[se]n1-c1ccccc1	-8%[15.4 µM]	-25%	-2	22µM*!	-6%	-5%
O=c1cc(-c2ccc(O)c(O)c2)oc2c(C3O[C@H](CO)[C@@H](O)[C@H](O)[C@H]3O)c(O)cc(O)c12 (some centres not stated)	?	-9%	-14	-18%	4.5µM*	-16%
CC(=O)[O-].CC(=O)[O-].O.O.O.[Pb+2]	/	-10%	/	9%	/	-8%
CCOC(=O)C1(CCOc2ccccc2)CCN(Cc2cnc(SC)nc2)CC1	1%	1%	7	20µM*	4%	-1%
O=C1CC(c2cccnc2)=NN1c1ccccc1	-9%	1%	-3	-6%	-19%	2%
COc1ccc2c(c1)c(CCN1CCOCC1)c(C)n2C(=O)c1cccc(Cl)c1Cl	/	0%	-6	13µM*	/	-1%
CN1CCN(c2ccc(NC(=O)Oc3ccccc3)cc2)CC1	4%	5%	0	-12%	?	-3%
[Cl-].[Cl-].[Hg+2]	/	8%	/	?	/	-3%
N#Cc1c(/N=C/c2c(O)n(Cc3ccco3)c(=O)[nH]c2=O)sc2c1CCCC2	11%	-18%	-4	2%	14µM*	-5%
C[C@]12CC[C@@H]3c4cc(O)c(O)cc4CC[C@H]3[C@@H]1CC[C@@H]2O	-34%[15.4 µM]	4%	-11	-9%	3.1µM*	7%
ClC(Cl)C(Cl)Cl	/	2%	/	1%	/	0%
C[C@]12CC[C@H]3[C@@H](CCC4=CC(=O)CC[C@@H]43)[C@@H]1CC[C@@H]2O	/	-8%	-4	?	/	-2%
O=C1C=CC(=O)C(Cl)=C1	/	4%	0	13%	/	-12%
CC1(C)N(O)C2CCCCC2N1O (configuration not stated)	-1%	-5%	-2	4%	-22%	-3%
Oc1ccc(C[C@H]2NCCc3cc(O)c(O)cc32)cc1O	/	/	/	-9%	?	/
[CH3][Hg][Cl]	/	-3%	/	-4%	/	8%
Cc1ccc(N2C(=O)NC(=O)/C(=C\c3cc(C)n(-c4ccc(C(=O)O)cc4)c3C)C2=O)cc1	/	/	/	-8%	5%	/
CNc1ccc2oc(C[C@@H]3OC4(CC[C@@H]3C)O[C@H]([C@@H](C)C(=O)c3ccc[nH]3)[C@H](C)C[C@H]4C)nc2c1C(=O)O (some centres not stated)	/	13%	/	9%	/	-15%
CN1C(=O)C(Cc2ccsc2)C(=O)N(C)C1=O	-13%	-6%	-3	0%	6%	0%
CNC(=O)Oc1cccc2ccccc12	/	0%	1	2%	35µM*	-3%
NC1CCCC[C@@H]1N (some centres not stated)	/	25%	/	-6%	/	10%
SMILES	GAA inhib	GLA spleen mod	GLA inh pH 4.5	N370S GC	GAA glycogen mod	aGlu spleen mod
O=C1CC(NC(=O)C(F)(F)F)=NN1c1ccccc1	4%	0%	-11	-7%	18µM*	-12%
Oc1ccc(CC2CC3CCN2CC3)cc1O (configuration not stated)	1%	-1%	-5	-6%	3.5µM*	-2%
CCCCC/C=C\C/C=C\C/C=C\C/C=C\CCCC(=O)Nc1ccc(O)cc1	?	-4%	-8	-14%	32µM*	0%
CN1C(=O)C(Cc2ccc3c(c2)OCO3)C(=O)N(C)C1=O	-4%	3%	-2	/	40µM*	-5%
C=CC1CC=CCC1 (configuration not stated)	/	1%	/	-25%	/	0%
CC12CCCCC1N(O)CN2O (configuration not stated)	-1%	5%	5	-16%	18µM*	2%
O=C(Nc1ccc(COc2ccccc2)cc1)Oc1ccccc1N1CCOCC1	-8%	0%	-3	0%	4µM*	0%
CCOP(=S)(OCC)Oc1ccc([N+](=O)[O-])cc1	/	7%	/	9%	/	9%
Cc1cc(/C=C2\C(=O)NC(=O)N(c3ccc(F)cc3)C2=O)c(C)n1-c1ccc(C(=O)O)cc1	28µM*	13%	-20	/	?	0%
C[C@]12CC[C@@H]3c4ccc(O)c(O)c4CC[C@H]3[C@@H]1CC[C@@H]2O	-13%[15.4 µM]	11%	-22	-4%	8.8µM*	11%
CCOC(=O)c1c(C)n(CCN2CCN(C)CC2)c2ccc(OC)cc12	-7%	-4%	-6	-7%	4%	0%
ON1C2CCCCC2N(O)C1c1ccccc1F (configuration not stated)	1%	-20%	6	-2%	8.8µM*	-4%
